From paper PMC5892938, “SARNAclust: Semi-automatic detection of RNA protein binding motifs from immunoprecipitation data”
The full ranking holds about 11,000 sequences; the median of “log2 fold change” is about 0.00022, and the highest 2% start at about 0.34. Some of the results follow.

Target: GST-SBP-SLBP (stem-loop binding protein) (Homo sapiens, UniProt Q14493 1-270)
Test: targeted RNA Bind-n-Seq; RBNS binding buffer: 25 mM Tris pH 7.5, 150 mM KCl, 3 mM MgCl2, 0.1% Tween, 0.5 mg/mL BSA, 1 mM DTT; 27 nM protein, 750 pM RNA pool; temperature not stated; high values mean tight binding
Conditions: protein: recombinant; tags: N-terminal GST and SBP (pGEX6P1-SBP); structured_RNA
Outline: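 A designed RNA oligo pool, transcribed with T7, was present at 750 pM and incubated in RBNS binding buffer with 27 nM of GST-SBP-tagged protein that had been expressed in Rosetta(DE3) pLysS E. coli and purified with glutathione. After reverse transcription with a 10-nucleotide barcoded primer and PCR, the bound RNA was sequenced as 200-cycle paired-end reads on a MiSeq. Each sequence's binding signal is the DEseq binary-logarithm fold change in read counts, computed after joining reads with FLASH, aligning with HISAT2 and collapsing by barcode.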

Sequence	binding signal [log2 fold change]
GGUCACGUCUCAAUCAACUCCAAAGAGGGGGGGAAAACCCCUUUGCCCUCAUUCUCAACAGCUCGCAGUCAAG	0.342 ± 0.438
GGUCACGUCUCAAUCAACUCCAAAGAGGGGGGGAAAACCCCUUUGCCCUCCAAUUCAACAGCUCGCAGUCAAG	0.304 ± 0.412
GGUCACGUCUCAAUCAACUCCAAAGAGGGGGGGAAAACCCCUUUGCCCUCAAUAUCAACAGCUCGCAGUCAAG	0.359 ± 0.439
GGUCACGUCUCAAUCAACUCUCAAGAGGGGGGGAAAACCCCUUUGCCCUCCAAAUCAACAGCUCGCAGUCAAG	0.327 ± 0.445
GGUCACGUCUCAAUCAACUCCAAAGAGGGGGGGAAAACCCCUUUGCCCUCGAAAUCAACAGCUCGCAGUCAAG	0.347 ± 0.378
GGUCACGUCUCAAUCAACUCUCUCGAGGGGGGGAAAACCCCUUUGCCCUCAAAAUCAACAGCUCGCAGUCAAG	0.354 ± 0.38
GGUCACGUCUCAAUCAACUCUCUAGAGGGGGGGAAAACCCCUUUGCCCUCAUCCUCAACAGCUCGCAGUCAAG	0.441 ± 0.424
GGUCACGUCUCAAUCAACUCUCUCGAGGGGGGGAAAACCCCUUUGCCCUCAACAUCAACAGCUCGCAGUCAAG	0.307 ± 0.399
GGUCACGUCUCAAUCAACUCUCUAGAGGGGGGGAAAACCCCUUUGCCCUCGUCAUCAACAGCUCGCAGUCAAG	0.374 ± 0.381
GGUCACGUCUCAAUCAACUCACAAGAGGGGGGGAAAACCCCUUUGCCCUCAUCCUCAACAGCUCGCAGUCAAG	0.34 ± 0.422
GGUCACGUCUCAAUCAACUCUCUAGAGGGGGGGAAAACCCCUUUGCCCUCGAAAUCAACAGCUCGCAGUCAAG	0.342 ± 0.443
GGUCACGUCUCAAUCAACUCUCUAGAGGGGGGGAAAACCCCUUUGCCCUCCGUUUCAACAGCUCGCAGUCAAG	0.354 ± 0.438
GGUCACGUCUCAAUCAACUCAUUCGAGGGGGGGAAAACCCCUUUGCCCUCAUCAUCAACAGCUCGCAGUCAAG	0.363 ± 0.407
GGUCACGUCUCAAUCAACUCCUAAGAGGGGGGGAAAACCCCUUUACCCUCGUCCUCAACAGCUCGCAGUCAAG	0.382 ± 0.439
GGUCACGUCUCAAUCAACUCCUAAGAGGGGGGGAAAACCCCUUUACCCUCAAUCUCAACAGCUCGCAGUCAAG	0.429 ± 0.444
GGUCACGUCUCAAUCAACUCCUAAGAGGGGGGGAAAACCCCUUUACCCUCCGCAUCAACAGCUCGCAGUCAAG	0.313 ± 0.425
GGUCACGUCUCAAUCAACUCCUAAGAGGGGGGGAAAACCCCUUUACCCUCACUAUCAACAGCUCGCAGUCAAG	0.433 ± 0.43
GGUCACGUCUCAAUCAACUCUAUAGAGGGGGGGAAAACCCCUUUGCCCUCGAAUUCAACAGCUCGCAGUCAAG	0.377 ± 0.432
GGUCACGUCUCAAUCAACUCCUUAGAGGGGGGGAAAACCCCUUUGCCCUCGAAUUCAACAGCUCGCAGUCAAG	0.379 ± 0.448
GGUCACGUCUCAAUCAACUCUUUAGAGGGGGGGAAAACCCCUUUGCCCUCGAAUUCAACAGCUCGCAGUCAAG	0.388 ± 0.441
GGUCACGUCUCAAUCAACUCUUUAGAGGGGGGGAAAACCCCUUUGCCCUCAACUUCAACAGCUCGCAGUCAAG	0.318 ± 0.415
GGUCACGUCUCAAUCAACUCAUAAGAGGGGGGGAAAACCCCUUUGCCCUCAAUCUCAACAGCUCGCAGUCAAG	0.373 ± 0.408
GGUCACGUCUCAAUCAACUCAAAAGAGGGGGGGAAAACCCCUUUGCCCUCACUUUCAACAGCUCGCAGUCAAG	0.573 ± 0.412
GGUCACGUCUCAAUCAACUCUCAAGAGGGGGGGAAAACCCCUUUGCCCUCGUAAUCAACAGCUCGCAGUCAAG	0.452 ± 0.411

Sequence	binding signal [log2 fold change]
GGUCACGUCUCAAUCAACUCAAAAGAGGGGGGGAAAACCCCUUUGCCCUCACAAUCAACAGCUCGCAGUCAAG	0.31 ± 0.383
GGUCACGUCUCAAUCAACUCUCACGAGGGGGGGAAAACCCCUUUGCCCUCAAUUUCAACAGCUCGCAGUCAAG	0.305 ± 0.454
GGUCACGUCUCAAUCAACUCUCACGAGGGGGGGAAAACCCCUUUGCCCUCACUUUCAACAGCUCGCAGUCAAG	0.351 ± 0.41
GGUCACGUCUCAAUCAACUCACACGAGGGGGGGAAAACCCCUUUGCCCUCAACAUCAACAGCUCGCAGUCAAG	0.529 ± 0.425
GGUCACGUCUCAAUCAACUCUCAAGAGGGGGGGAAAACCCCUUUGCCCUCAACAUCAACAGCUCGCAGUCAAG	0.531 ± 0.415
GGUCACGUCUCAAUCAACUCUCAAGAGGGGGGGAAAACCCCUUUGCCCUCCAUGUCAACAGCUCGCAGUCAAG	0.411 ± 0.415
GGUCACGUCUCAAUCAACUCUCAAGAGGGGGGGAAAACCCCUUUGCCCUCACUUUCAACAGCUCGCAGUCAAG	0.453 ± 0.436
GGUCACGUCUCAAUCAACUCCUAAGAGGGGGGGAAAACCCCUUUGCCCUCAUUCUCAACAGCUCGCAGUCAAG	0.335 ± 0.447
GGUCACGUCUCAAUCAACUCAAUCGAGGGGGGGAAAACCCCUUUGCCCUCACUUUCAACAGCUCGCAGUCAAG	0.594 ± 0.435
GGUCACGUCUCAAUCAACUCCUAAGAGGGGGGGAAAACCCCUUUGCCCUCACCGUCAACAGCUCGCAGUCAAG	0.325 ± 0.438
GGUCACGUCUCAAUCAACUCCUAAGAGGGGGGGAAAACCCCUUUGCCCUCACUUUCAACAGCUCGCAGUCAAG	0.38 ± 0.429
GGUCACGUCUCAAUCAACUCUAAAGAGGGGGGGAAAACCCCUUUGCCCUCACUUUCAACAGCUCGCAGUCAAG	0.415 ± 0.443
GGUCACGUCUCAAUCAACUCUAAAGAGGGGGGGAAAACCCCUUUGCCCUCACUAUCAACAGCUCGCAGUCAAG	0.331 ± 0.434
GGUCACGUCUCAAUCAACUCACAAGAGGGGGGGAAAACCCCUUUACCCUCGAUAUCAACAGCUCGCAGUCAAG	0.383 ± 0.425
GGUCACGUCUCAAUCAACUCAAUAGAGGGGGGGAAAACCCCUUUACCCUCCAUAUCAACAGCUCGCAGUCAAG	0.379 ± 0.407
GGUCACGUCUCAAUCAACUCCAUAGAGGGGGGGAAAACCCCUUUACCCUCACACUCAACAGCUCGCAGUCAAG	0.698 ± 0.433
GGUCACGUCUCAAUCAACUCCUCAGAGGGGGGGAAAACCCCUUUACCCUCCACCUCAACAGCUCGCAGUCAAG	0.326 ± 0.442
GGUCACGUCUCAAUCAACUCCAUAGAGGGGGGGAAAACCCCUUUACCCUCACAUUCAACAGCUCGCAGUCAAG	0.32 ± 0.406
GGUCACGUCUCAAUCAACUCAAUAGAGGGGGGGAAAACCCCUUUACCCUCCACCUCAACAGCUCGCAGUCAAG	0.349 ± 0.417
GGUCACGUCUCAAUCAACUCAAUAGAGGGGGGGAAAACCCCUUUACCCUCGAUAUCAACAGCUCGCAGUCAAG	0.435 ± 0.406
GGUCACGUCUCAAUCAACUCUUUAGAGGGGGGGAAAACCCCUUUACCCUCGAUAUCAACAGCUCGCAGUCAAG	0.336 ± 0.435
GGUCACGUCUCAAUCAACUCCCCAGAGGGGGGGAAAACCCCUUUACCCUCCAUAUCAACAGCUCGCAGUCAAG	0.573 ± 0.413
GGUCACGUCUCAAUCAACUCCCCAGAGGGGGGGAAAACCCCUUUACCCUCCAUCUCAACAGCUCGCAGUCAAG	0.313 ± 0.439
GGUCACGUCUCAAUCAACUCAAACGAGGGGGGGAAAACCCCUUUACCCUCAACUUCAACAGCUCGCAGUCAAG	0.35 ± 0.421

Sequence	binding signal [log2 fold change]
GGUCACGUCUCAAUCAACUCUCACGAGGGGGGGAAAACCCCUUUACCCUCAACUUCAACAGCUCGCAGUCAAG	0.363 ± 0.418
GGUCACGUCUCAAUCAACUCUUACGAGGGGGGGAAAACCCCUUUACCCUCUUCUUCAACAGCUCGCAGUCAAG	0.477 ± 0.42
GGUCACGUCUCAAUCAACUCAAACGAGGGGGGGAAAACCCCUUUACCCUCAUUCUCAACAGCUCGCAGUCAAG	0.326 ± 0.393
GGUCACGUCUCAAUCAACUCUUACGAGGGGGGGAAAACCCCUUUACCCUCACACUCAACAGCUCGCAGUCAAG	0.321 ± 0.386
GGUCACGUCUCAAUCAACUCUCACGAGGGGGGGAAAACCCCUUUACCCUCUUACUCAACAGCUCGCAGUCAAG	0.346 ± 0.439
GGUCACGUCUCAAUCAACUCUAACGAGGGGGGGAAAACCCCUUUACCCUCAACUUCAACAGCUCGCAGUCAAG	0.426 ± 0.419
GGUCACGUCUCAAUCAACUCUAACGAGGGGGGGAAAACCCCUUUACCCUCUAUAUCAACAGCUCGCAGUCAAG	0.308 ± 0.434
GGUCACGUCUCAAUCAACUCUUUCGAGGGGGGGAAAACCCCUUUACCCUCAUAAUCAACAGCUCGCAGUCAAG	0.336 ± 0.429
GGUCACGUCUCAAUCAACUCAACGGAGGGGGGGAAAACCCCUUUACCCUCAACAUCAACAGCUCGCAGUCAAG	0.308 ± 0.444
GGUCACGUCUCAAUCAACUCCUUCGAGGGGGGGAAAACCCCUUUACCCUCACCUUCAACAGCUCGCAGUCAAG	0.36 ± 0.426
GGUCACGUCUCAAUCAACUCCUUCGAGGGGGGGAAAACCCCUUUACCCUCUUAAUCAACAGCUCGCAGUCAAG	0.305 ± 0.422
GGUCACGUCUCAAUCAACUCCUUCGAGGGGGGGAAAACCCCUUUACCCUCACAAUCAACAGCUCGCAGUCAAG	0.304 ± 0.425
GGUCACGUCUCAAUCAACUCCUUCGAGGGGGGGAAAACCCCUUUACCCUCUUCAUCAACAGCUCGCAGUCAAG	0.429 ± 0.434
GGUCACGUCUCAAUCAACUCUUCGGAGGGGGGGAAAACCCCUUUACCCUCAAUCUCAACAGCUCGCAGUCAAG	0.453 ± 0.428
GGUCACGUCUCAAUCAACUCUUUCGAGGGGGGGAAAACCCCUUUACCCUCAUACUCAACAGCUCGCAGUCAAG	0.524 ± 0.429
GGUCACGUCUCAAUCAACUCAAUCGAGGGGGGGAAAACCCCUUUACCCUCACCUUCAACAGCUCGCAGUCAAG	0.499 ± 0.434
GGUCACGUCUCAAUCAACUCAACUCCCAGGGAAAGCCCUGGUAUACUCAACAGCUCGCAGUCAAG	0.301 ± 0.289
GGUCACGUCUCAAUCAACUCUACUUCCAGGGAAACCCCUGGUAUACUCAACAGCUCGCAGUCAAG	0.362 ± 0.285
GGUCACGUCUCAAUCAACUCAACUUCCAGGGAAAACCCUGGUAUACUCAACAGCUCGCAGUCAAG	0.373 ± 0.293
GGUCACGUCUCAAUCAACUCAAUUUCCAGGGAAAGCCCUGGUAUACUCAACAGCUCGCAGUCAAG	0.343 ± 0.255
GGUCACGUCUCAAUCAACUCGCAAGAGGGGGGGAAAACCCCUUUACCCUCAAAUUCAACAGCUCGCAGUCAAG	0.308 ± 0.444
GGUCACGUCUCAAUCAACUCGCAAGAGGGGGGGAAAACCCCUUUACCCUCAAUUUCAACAGCUCGCAGUCAAG	0.343 ± 0.444
GGUCACGUCUCAAUCAACUCACUAGAGGGGGGGAAAACCCCUUUACCCUCAAUUUCAACAGCUCGCAGUCAAG	0.352 ± 0.409
GGUCACGUCUCAAUCAACUCUCUAGAGGGGGGGAAAACCCCUUUACCCUCACUUUCAACAGCUCGCAGUCAAG	0.308 ± 0.399
